Data: PubChem BioAssay (EPA / NIEHS)
The source made the active and inactive calls. How the source made its calls: active means hit-call score of the fitted dose curve at least 0.9, where 1 is the maximum; inactive means score below 0.9.

Assays:
[1] = ATG_CRE_CIS: Attagene CIS-FACTORIAL HepG2 Assay for human cAMP Responsive Element (CRE) binding protein 3 (AID 2282926); settings: HepG2 CRE cis-reporter, Attagene multiplexed mRNA; actives raise or lower the signal
Method in brief: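 We dosed HepG2 cells bearing multiple cis-promoter reporter units for 24 h and measured reporter mRNA by RT-PCR with capillary electrophoresis detection. Bidirectional concentration-response fitting used DMSO as negative control.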

[2] = biological target: CCAAT/enhancer-binding protein beta (Homo sapiens) (UniProt P17676); test: ATG_C_EBP_CIS: Attagene CIS-FACTORIAL HepG2 Assay for human CCAAT/Enhancer Binding Protein (C/EBP) beta (AID 2282927); settings: HepG2 Attagene cis-factorial transcription factor reporter; actives raise or lower the signal
CCAAT/enhancer-binding protein beta (Homo sapiens), sequence (P17676 whole entry, looked up): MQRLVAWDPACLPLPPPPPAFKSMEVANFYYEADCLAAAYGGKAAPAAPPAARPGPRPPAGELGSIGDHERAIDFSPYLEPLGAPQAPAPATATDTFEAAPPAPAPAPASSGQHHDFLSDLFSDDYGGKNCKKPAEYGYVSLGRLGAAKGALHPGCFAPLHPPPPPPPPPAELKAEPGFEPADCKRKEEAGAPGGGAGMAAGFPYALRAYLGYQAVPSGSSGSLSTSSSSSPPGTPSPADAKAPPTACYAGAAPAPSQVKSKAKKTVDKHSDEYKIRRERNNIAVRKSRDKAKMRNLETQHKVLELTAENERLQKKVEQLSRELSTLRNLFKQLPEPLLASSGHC
Method in brief: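 HepG2, transient MRTU transfection, 24 h treatment. RT-PCR plus CE fluorescence; DMSO negative control, bidirectional fit.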

[3] = ATG_CMV_CIS: Attagene CIS-FACTORIAL HepG2 Assay for human CMV (Internal Marker) (AID 2282928); settings: HepG2 CMV promoter reporter, transcription factor profiling; actives raise or lower the signal;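 further: endpoint acts as a background internal control marker rather than a target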
Method in brief: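 After transient transfection of HepG2 with reporter transcription units driven by cis-regulatory promoters, cells receive test chemical for 24 h. Labeled reporter amplicons, digested with HpaI, are sized and quantified by capillary electrophoresis against DMSO.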

[4] = ATG_DR4_LXR_CIS: Attagene CIS-FACTORIAL HepG2 Assay for human Liver X Receptor (LXR), DR4 submotif (AID 2282929); settings: HepG2 Attagene DR4 cis-reporter, mRNA transcription; actives raise or lower the signal
Method in brief: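 HepG2 cells were transiently transfected with multiple cis-regulated reporter units and dosed for 24 hours. The DR4 reporter mRNA was quantified by RT-PCR, 6-FAM labelling and capillary electrophoresis. Bidirectional fits used DMSO as baseline.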

[5] = biological target: Aryl hydrocarbon receptor (Homo sapiens) (UniProt P35869); test: ATG_Ahr_CIS: Attagene CIS-FACTORIAL HepG2 Assay for human Aryl Hydrocarbon Receptor (Ahr) (AID 2282930); settings: HepG2 AhR cis-factorial reporter transcription; actives raise or lower the signal
Aryl hydrocarbon receptor (Homo sapiens), sequence (P35869 whole entry, looked up): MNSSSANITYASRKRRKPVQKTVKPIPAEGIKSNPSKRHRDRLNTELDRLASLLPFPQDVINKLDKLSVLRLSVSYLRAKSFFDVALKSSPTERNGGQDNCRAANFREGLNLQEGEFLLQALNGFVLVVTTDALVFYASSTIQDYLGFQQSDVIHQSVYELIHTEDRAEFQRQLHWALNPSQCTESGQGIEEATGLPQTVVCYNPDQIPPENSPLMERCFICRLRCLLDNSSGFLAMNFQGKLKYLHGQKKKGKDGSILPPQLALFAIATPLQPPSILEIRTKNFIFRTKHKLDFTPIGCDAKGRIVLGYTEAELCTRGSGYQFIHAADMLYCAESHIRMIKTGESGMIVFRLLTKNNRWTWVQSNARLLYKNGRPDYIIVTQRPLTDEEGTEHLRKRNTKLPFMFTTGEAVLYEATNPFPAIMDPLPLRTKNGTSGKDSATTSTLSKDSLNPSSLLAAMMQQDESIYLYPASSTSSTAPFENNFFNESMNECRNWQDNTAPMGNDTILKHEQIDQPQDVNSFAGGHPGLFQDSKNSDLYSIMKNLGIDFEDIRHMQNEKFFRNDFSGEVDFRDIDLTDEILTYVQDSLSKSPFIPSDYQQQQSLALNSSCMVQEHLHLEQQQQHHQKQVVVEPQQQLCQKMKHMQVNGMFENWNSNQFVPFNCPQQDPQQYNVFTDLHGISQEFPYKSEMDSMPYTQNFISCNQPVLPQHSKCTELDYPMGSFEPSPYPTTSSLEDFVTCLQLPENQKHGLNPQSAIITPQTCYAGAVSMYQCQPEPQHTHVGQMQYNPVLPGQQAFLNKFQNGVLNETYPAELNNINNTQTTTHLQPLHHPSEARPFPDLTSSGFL
Method in brief: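 Endogenous factor activity is tracked through cis-promoter reporter units transfected into HepG2 cells. Transcript levels at 24 h are read by fluorescent RT-PCR and capillary electrophoresis, with activity in either direction scored relative to DMSO.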

[6] = ATG_AP_1_CIS: Attagene CIS-FACTORIAL HepG2 Assay for human Activator Protein 1 (AP-1) (AID 2282931); settings: HepG2 Attagene cis-factorial AP-1 reporter mRNA; actives raise or lower the signal
Method in brief: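 HepG2 cells transiently transfected with cis-element-driven reporter transcription units, dosed for 24 hours. Reporter mRNA measured by RT-PCR, 6-FAM labelling, HpaI digestion and capillary electrophoresis. Bidirectional fitting against DMSO baseline.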

[7] = ATG_BRE_CIS: Attagene CIS-FACTORIAL HepG2 Assay for human Bone Morphogenetic Protein (BMP) Response Element (BRE) (AID 2282933); settings: HepG2 BMP response element reporter, Attagene transcription factor profiling; actives raise or lower the signal
Method in brief: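 Read-out: reporter mRNA induction quantified by RT-PCR and capillary electrophoresis after 24 h chemical exposure of transfected HepG2 cells. Endogenous factor activity on the BMP response element; gain or loss fitted against DMSO baseline.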

[8] = biological target: Retinoic acid receptor alpha (Homo sapiens) (UniProt P10276); test: ATG_DR5_RAR_CIS: Attagene CIS-FACTORIAL HepG2 Assay for human Retinoic Acid Receptor Alpha (RARE), DR5 submotif (AID 2282934); settings: HepG2 Attagene cis-factorial RARE DR5 reporter, mRNA; actives raise or lower the signal
Retinoic acid receptor alpha (Homo sapiens), sequence (P10276 whole entry, looked up): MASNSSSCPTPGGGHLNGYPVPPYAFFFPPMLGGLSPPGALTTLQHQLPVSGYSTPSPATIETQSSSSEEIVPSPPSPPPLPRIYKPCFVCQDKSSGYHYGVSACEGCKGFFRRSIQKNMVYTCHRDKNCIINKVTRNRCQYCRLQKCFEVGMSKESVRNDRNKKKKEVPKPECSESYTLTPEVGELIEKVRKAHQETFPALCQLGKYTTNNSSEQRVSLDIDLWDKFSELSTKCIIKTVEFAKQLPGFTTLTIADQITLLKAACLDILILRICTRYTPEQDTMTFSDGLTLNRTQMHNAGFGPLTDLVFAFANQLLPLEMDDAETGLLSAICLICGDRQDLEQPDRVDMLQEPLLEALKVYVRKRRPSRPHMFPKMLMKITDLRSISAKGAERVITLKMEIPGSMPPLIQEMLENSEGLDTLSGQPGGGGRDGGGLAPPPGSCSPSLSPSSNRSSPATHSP
Method in brief: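 After 24 h of chemical exposure, transiently transfected HepG2 cells were lysed for total RNA; the DR5-regulated reporter transcript was quantified via RT-PCR and capillary electrophoresis, with activity fitted bidirectionally against DMSO.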

[9] = biological target: Transcription factor E2F1 (Homo sapiens) (UniProt Q01094); test: ATG_E2F_CIS: Attagene CIS-FACTORIAL HepG2 Assay for human E2F Transcription Factor 1 (AID 2282935); settings: HepG2 Attagene cis-reporter, E2F reporter RNA transcripts; actives raise or lower the signal
Transcription factor E2F1 (Homo sapiens), sequence (Q01094 whole entry, looked up): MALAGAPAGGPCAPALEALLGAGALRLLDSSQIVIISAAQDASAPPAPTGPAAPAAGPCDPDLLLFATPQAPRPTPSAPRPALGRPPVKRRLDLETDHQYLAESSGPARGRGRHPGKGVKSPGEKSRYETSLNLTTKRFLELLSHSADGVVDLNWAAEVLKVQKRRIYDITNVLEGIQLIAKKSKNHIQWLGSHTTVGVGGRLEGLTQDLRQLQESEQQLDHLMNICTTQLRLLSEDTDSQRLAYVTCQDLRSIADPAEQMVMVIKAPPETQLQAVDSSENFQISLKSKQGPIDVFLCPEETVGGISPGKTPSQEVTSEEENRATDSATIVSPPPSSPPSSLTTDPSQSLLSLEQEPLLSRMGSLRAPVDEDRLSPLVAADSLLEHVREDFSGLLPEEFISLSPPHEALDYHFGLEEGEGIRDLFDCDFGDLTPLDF
Method in brief: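 Endogenous E2F1 activity read through cis-promoter reporter units transfected into HepG2. After 24 h compound treatment, reporter mRNA measured by RT-PCR, HpaI digestion and capillary electrophoresis. Bidirectional fit versus DMSO.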

[10] = ATG_E_Box_CIS: Attagene CIS-FACTORIAL HepG2 Assay for human Enhancer Box (E-box) (AID 2282936); settings: HepG2 E-box cis-reporter transcription, actives raise or lower the signal
Method in brief: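 HepG2 cells transiently transfected with multiplexed cis-element reporter units, dosed 24 h; reporter mRNA quantified by RT-PCR, 6-FAM labelling, HpaI digestion and capillary electrophoresis. E-box (USF1) signal fitted bidirectionally vs DMSO.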

[11] = ATG_M_61_CIS: Attagene CIS-FACTORIAL HepG2 Assay for M61 Transcription Factor (Internal Marker) (AID 2282937); settings: HepG2 Attagene CIS-FACTORIAL M61 internal marker reporter; actives raise or lower the signal
Method in brief: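 HepG2 cells transiently transfected with multiplexed cis-promoter reporter units reporting endogenous transcription factor activity, measured 24 h after dosing. Reporter mRNA quantified by RT-PCR and capillary electrophoresis; bidirectional fit against DMSO baseline.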

[12] = ATG_EGR_CIS: Attagene CIS-FACTORIAL HepG2 Assay for human Early Growth Response 1 (EGR1) (AID 2282938); settings: HepG2 Attagene CIS-FACTORIAL EGR reporter mRNA; actives raise or lower the signal
Method in brief: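 HepG2 cells transiently transfected with cis-element-driven multiplexed reporter units, dosed for 24 h. EGR1-element reporter mRNA quantified by RT-PCR, 6-FAM labelling, HpaI digestion and capillary electrophoresis; bidirectional fit versus DMSO.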

[13] = ATG_M_19_CIS: Attagene CIS-FACTORIAL HepG2 Assay for M19 Transcription Factor (Internal Marker) (AID 2282939); settings: HepG2 Attagene CIS-FACTORIAL M19 internal marker reporter; actives raise or lower the signal
Method in brief: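 Readout: fluorescent reporter-transcript fragments by capillary electrophoresis after RT-PCR. Human HepG2 liver cells carried transfected MRTU constructs reporting endogenous transcription-factor activity; exposure 24 h. Gain or loss of signal fitted relative to DMSO.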

[14] = ATG_ERE_CIS: Attagene CIS-FACTORIAL HepG2 Assay for Estrogen Response Element (ERE) (AID 2282940); settings: HepG2 ERE cis-reporter, Attagene RNA transcript; actives raise or lower the signal
Method in brief: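 Readout: reporter mRNA induction by RT-PCR, FAM-labelled primer extension, HpaI digestion and capillary electrophoresis, 24 h after dosing transfected HepG2 cells. Endogenous transcription factors act on cis-element-regulated reporters. Gain or loss fitted against DMSO.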

[15] = ATG_Ets_CIS: Attagene CIS-FACTORIAL HepG2 Assay for human Erythroblast Transformation Specific (ETS) (AID 2282941); settings: HepG2 ETS cis-reporter transcription, actives raise or lower the signal
Method in brief: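 Human HepG2 hepatoma cells were transiently transfected with promoter-driven reporter constructs and treated for 24 hours. Reporter transcripts were quantified by RT-PCR with fluorescent primer extension; bidirectional curve fitting used DMSO as reference.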

[16] = biological target: Hepatocyte nuclear factor 3-beta (Homo sapiens) (UniProt Q9Y261); test: ATG_FoxA2_CIS: Attagene CIS-FACTORIAL HepG2 Assay for human Forkhead box A2 (FOXA2) (AID 2282942); settings: HepG2 cis-reporter transcription factor activity, 24 h; actives raise or lower the signal
Hepatocyte nuclear factor 3-beta (Homo sapiens), sequence (Q9Y261 whole entry, looked up): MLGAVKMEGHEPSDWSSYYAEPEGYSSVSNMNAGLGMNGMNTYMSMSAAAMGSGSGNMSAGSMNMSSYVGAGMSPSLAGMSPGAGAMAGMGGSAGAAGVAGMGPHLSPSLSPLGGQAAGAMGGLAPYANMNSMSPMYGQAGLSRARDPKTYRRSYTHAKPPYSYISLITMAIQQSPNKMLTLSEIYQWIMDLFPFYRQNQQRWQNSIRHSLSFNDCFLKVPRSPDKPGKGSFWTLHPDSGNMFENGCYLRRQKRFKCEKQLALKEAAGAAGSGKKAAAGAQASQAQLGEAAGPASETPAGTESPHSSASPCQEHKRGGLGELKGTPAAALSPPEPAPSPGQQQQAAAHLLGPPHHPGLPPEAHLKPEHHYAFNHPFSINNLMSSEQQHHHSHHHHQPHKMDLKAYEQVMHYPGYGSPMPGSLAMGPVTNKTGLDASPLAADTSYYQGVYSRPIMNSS
Method in brief: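 HepG2 transiently transfected with a multiplexed cis-promoter reporter library read endogenous FOXA2 activity. After 24 h compound exposure, reporter mRNA was quantified by RT-PCR, HpaI digestion and capillary electrophoresis. Bidirectional fit against DMSO.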

[17] = ATG_FoxO_CIS: Attagene CIS-FACTORIAL HepG2 Assay for human Forkhead box O (FoxO) (AID 2282943); settings: HepG2 Attagene cis-reporter, FoxO element, mRNA; actives raise or lower the signal
Method in brief: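 Transfected HepG2 reporter cells exposed to test chemical for 24 h; reporter RNA measured by reverse transcription, PCR and fluorescent capillary electrophoresis; curves fitted for increases and decreases against DMSO.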

[18] = ATG_GATA_CIS: Attagene CIS-FACTORIAL HepG2 Assay for human GATA Binding Protein (AID 2282944); settings: HepG2 GATA cis-element reporter, Attagene multiplex mRNA; actives raise or lower the signal
Method in brief: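 Read-out: fluorescent reporter mRNA fragments resolved by capillary electrophoresis after RT-PCR. Human liver HepG2 cells carried transiently transfected cis-regulated reporter constructs; chemicals incubated 24 h; gain or loss of signal fitted relative to DMSO.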

[19] = ATG_GLI_CIS: Attagene CIS-FACTORIAL HepG2 Assay for human Zinc Finger Protein GLI1 (AID 2282945); settings: HepG2, Attagene cis-factorial reporter mRNA, GLI element; actives raise or lower the signal
Method in brief: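 Transiently transfected HepG2 cells report endogenous transcription factor activity via cis-element-driven reporter units. After 24 h compound exposure, reporter mRNA was measured by RT-PCR with capillary electrophoresis; bidirectional fitting against DMSO baseline.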

[20] = ATG_AP_2_CIS: Attagene CIS-FACTORIAL HepG2 Assay for human Activator Protein 2 (AP-2) (AID 2282932); settings: HepG2 AP-2 cis-reporter, Attagene transcription factor profiling; actives raise or lower the signal
Method in brief: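 HepG2 cells transiently transfected with cis-element reporter units and exposed for 24 h. Reporter mRNA measured by RT-PCR, FAM labelling, HpaI digestion and capillary electrophoresis. Changes in either direction fitted relative to DMSO.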

Measured: outcome

Cc1ccc(C(C)(C)C)cc1
not listed: [20]
inactive: all other assays above

CCCCCCCC[N+](C)(CCCCCCCC)CCCCCCCC
not listed: [5] | [18]
inactive: all other assays above

COCc1c(C(C)C)nc(C(C)C)c(/C=C/[C@@H](O)C[C@@H](O)CC(=O)O)c1-c1ccc(F)cc1
not listed: [20]
inactive: all other assays above

CCCCCCOc1cc(C)c(O)c(C)c1C
not listed: [11] | [20]
inactive: all other assays above

CCCc1ccc(OC)cc1
not listed: [5]
inactive: all other assays above

Nc1ccc(Cl)cc1Cl
not listed: [5]
inactive: all other assays above

COC(=O)c1cc(Cl)ccc1[N+](=O)[O-]
not listed: [18] | [20]
inactive: all other assays above

C=C(C)[C@H]1CC=C(C)CC1
not listed: [8]
inactive: all other assays above
